# Compounds with a hit are over-represented: about 6.9% of the library has one in this group of screens.
# JNK3 blocker = JNK3 kinase activity inhibitors, primary screen, biochemical, human, purified enzyme. hit rate 0.61% among 60,000. Mitogen-activated protein kinase 10 (Homo sapiens), P53779. AID 746, 2007. HTS. inhibition, % at 8 µM; in the data active = inhibition above about 17%;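 also: 0% = DMSO and 100% = reference inhibitor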
# Target sequence (P53779 whole entry, looked up): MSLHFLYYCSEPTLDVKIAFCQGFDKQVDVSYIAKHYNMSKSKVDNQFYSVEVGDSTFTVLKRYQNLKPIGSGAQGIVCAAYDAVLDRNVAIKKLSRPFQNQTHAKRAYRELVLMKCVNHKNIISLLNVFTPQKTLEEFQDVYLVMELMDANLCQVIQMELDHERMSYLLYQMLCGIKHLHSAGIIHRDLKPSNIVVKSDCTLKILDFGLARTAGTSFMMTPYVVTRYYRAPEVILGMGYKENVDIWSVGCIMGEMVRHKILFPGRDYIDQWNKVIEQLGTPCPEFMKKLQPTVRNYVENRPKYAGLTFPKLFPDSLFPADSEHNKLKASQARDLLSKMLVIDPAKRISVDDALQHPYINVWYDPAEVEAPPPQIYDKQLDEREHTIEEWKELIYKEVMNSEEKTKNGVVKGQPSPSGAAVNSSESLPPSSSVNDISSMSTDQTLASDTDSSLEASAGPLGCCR
# FXIa inh mix = FXIa protease inhibitors in compound pools, primary screen, biochemical, 10-compound mixtures | purified FXIa, fluorogenic substrate, pooled mixtures | inhibition, % at 5 µM | hit rate 0.19% among 62,000;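 also: each value is inhibition by a whole ten-compound pool holding the compound; 0% = enzyme with no mixture and 100% = wells lacking enzyme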
# M1 antag = antagonists of rat M1 muscarinic receptor | B-score at 10 µM | AID 628, 2007 | hit rate 3.4% among 64,000 | CHO-M1 cells, Fluo-4 calcium, ACh EC80 antagonist mode; hits give low values;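 active = calcium fluorescence response, raw or row-and-column corrected B-score, differing from the plate sample mean either way at a set confidence level, mostly lower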
# Her2 expr inh = inhibitors of Her2 protein expression, primary screen, SKBR-3 cells, AlphaScreen, 66K library. Receptor tyrosine-protein kinase erbB-2 (Homo sapiens), P04626. SKBR-3 HER2 protein level, 18-24 h; hits give low values. HER2 level % of control, % at 10 µM. hit rate 0.69% among 65,000. AID 645, 2007;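 active = HER2 level under 5% of the carrier-only control; inconclusive = no clear call, values can overlap the other calls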;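 also: 100% = DMSO carrier and 0% = 500 nM PU-H71 HSP90 inhibitor; lower value means stronger loss of Her2 protein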
# FXIIa mix inh = human factor XIIa inhibitors, primary screen, biochemical, pooled compound mixtures, fluorogenic substrate; hit rate 0.2% among 62,000; inhibition, % at 5 µM; purified FXIIa; Coagulation factor XII (Homo sapiens), P00748;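 also: 0% = enzyme without compound and 100% = no enzyme blank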
# M1 ag = M1 muscarinic receptor agonists, primary screen, CHO-M1 cells, Fluo-4 calcium, agonist mode; Muscarinic acetylcholine receptor M1; Fluo-4 calcium fluorescence; hits give high values; B-score at 10 µM; hit rate 3% among 64,000;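 active = fluorescence rise, raw or as B-score row- and column-corrected plate score, outside the 99.7% band of its plate's samples, either direction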
# M1 agonist conf = rat M1 muscarinic receptor agonists, confirmation, CHO-M1 cells, Fluo-4 calcium, duplicate retest; shares compounds with M1 ag; Fluo-4 calcium fluorescence, agonist mode; actives lie on both sides; fluorescence change (max-min) at 10 µM; hit rate 19% among 1,700; AID 1488, 2009;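 active = fluorescence change differs from the solvent-only DMSO control mean at a set confidence level in both duplicate runs; inconclusive = differs from solvent-only control mean in just one of two runs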;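 also: an EC20 dose of acetylcholine follows compound addition during the same imaging run; raw fluorescence intensity difference in instrument units with no normalization to controls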
# M4 agonist ctr = agonist activity at rat M4 receptor, confirmation, counter-screen for M1 allosteric modulator project, cell-based, agonist mode; hit rate 9% among 1,700; CHO M4/Gqi5 cells, Fluo-4 calcium fluorescence; actives lie on both sides; fluorescence change (max-min) at 10 µM; shares compounds with M1 ag;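 active = fluorescence change differing from the plate's solvent-only control wells at 99.7% confidence in both duplicates, whether higher or lower; inconclusive = differs from solvent controls in only one of two duplicates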
# * = called active by the depositor; ? = inconclusive; / = no result shown. Rule as the data show it, unless noted: active = inhibition above about 20% (passing the limit was not always enough); inactive = the rest.
SMILES,JNK3 blocker,FXIa inh mix,M1 antag,Her2 expr inh,FXIIa mix inh,M1 ag,M1 agonist conf,M4 agonist ctr
COc1ccc(CNC(=O)c2cc3c(C)nc4ccccc4c3o2)c(OC)c1,-4,3,-1.6,83,3,4.9*,1.1,-2.5
O=C(OCC#CCSc1nnc(-c2ccccc2)o1)c1cccs1,-3,7,-0.97,117,6,0.018,/,/
COc1ccc(-c2nnc3sc(-c4ccco4)nn23)cc1OC,0,9,-0.29,148,-20,4.3*,-17,-44
Cc1ccccc1C(=O)N1CCN(c2ccc(NC(=O)c3ccco3)cc2Cl)CC1,-1,8,-0.18,96,-1,2.9*,?,-94
COc1ccc(C2=NO[C@@H]3C(=O)N(C4CCCCC4)C(=O)[C@H]23)cc1OC,-2,1,0.041,71,-6,18*,-10,-28
COc1ccccc1NC(=O)N1CCc2[nH]c3ccc(Cl)cc3c2C1,-5,7,0.0037,82,0,-0.089,/,/
CCCCn1ccnc1C(=O)c1ccc(S(=O)(=O)N(CCOC)CCOC)cc1,-3,6,0.37,77,-13,0.4,/,/
CCC1Oc2ccc(C)cc2N(CC(=O)N2CCN(c3ccc(F)cc3)CC2)C1=O (stereo not given),-10,0,0.57,91,7,2.3*,-11,?
COc1ccc(N2CC(C(=O)Nc3ccc(S(=O)(=O)Nc4nc(C)cc(C)n4)cc3)CC2=O)cc1 (stereo not given),2,-8,0.57,122,-18,0.081,/,/
O=C(CN1C(=O)COc2ccccc21)N(Cc1cccnc1)Cc1ccccc1F,-6,0,-0.14,83,0,0.94,/,/
COC(=O)C1C(=O)c2c([nH]c(C(=O)OCC3CCCO3)c2C)CC1C (stereo not given),-1,-2,0.0014,90,-1,-0.91,/,/
CC(=O)Nc1ccc(NC2=CC(=O)CC(C)(C)C2)cc1,-3,9,0.22,83,2,11*,?,-82
CC(=Nc1cccc(O)c1)c1sc2ccccc2c1O,-1,2,-0.037,96,2,5.4*,43,41
CCNc1cccc2c1C(=O)N(C)C2=O,-2,-4,-0.69,102,3,179*,928*,935*
CCn1cc(S(=O)(=O)CC(=O)Nc2ccc(OC)cc2)c2ccccc21,-6,-4,0.017,113,0,-0.89,/,/
OCCN1CCOCCN(CCO)CCOCC1,8,4,-0.33,104,-20,-0.014,/,/
c1ccc2[nH]c(-c3ccnc4ccccc34)nc2c1,3,3,-0.99,69,-7,2.4*,-11,-34
CCc1nc(SCc2cc(Cl)ccc2OC)n[nH]1,-2,13,0.86,85,2,-0.02,/,/
CC(Oc1ccc(Cl)cc1Cl)C(=O)NCCCn1ccnc1 (stereo not given),0,1,-0.19,93,6,0.008,/,/
O=C(CS(=O)(=O)c1c[nH]c2ccccc12)Nc1ccc2c(c1)OCCO2,/,-2,0.052,83,2,3.2*,-11,-41

# Assay outcomes from PubChem BioAssay.
